# Measurements taken from PubChem BioAssay (EPA / NIEHS).
# Inconclusive results are not listed. The source made the active and inactive calls. How the source made its calls: active means hit-call score of the fitted dose curve at least 0.9, where 1 is the maximum; inconclusive means response in the unintended direction; inactive means score below 0.9.
# Columns and labels:
# Caspase-1 (Homo sapiens) = Caspase-1 (Homo sapiens) (UniProt P29466); assay: NVS_ENZ_hCASP1: NovaScreen (NVS) Enzymatic Assay for human Caspase 1 (CASP1) (AID 2283132)
# Caspase-1 (Homo sapiens), sequence (P29466 whole entry, looked up): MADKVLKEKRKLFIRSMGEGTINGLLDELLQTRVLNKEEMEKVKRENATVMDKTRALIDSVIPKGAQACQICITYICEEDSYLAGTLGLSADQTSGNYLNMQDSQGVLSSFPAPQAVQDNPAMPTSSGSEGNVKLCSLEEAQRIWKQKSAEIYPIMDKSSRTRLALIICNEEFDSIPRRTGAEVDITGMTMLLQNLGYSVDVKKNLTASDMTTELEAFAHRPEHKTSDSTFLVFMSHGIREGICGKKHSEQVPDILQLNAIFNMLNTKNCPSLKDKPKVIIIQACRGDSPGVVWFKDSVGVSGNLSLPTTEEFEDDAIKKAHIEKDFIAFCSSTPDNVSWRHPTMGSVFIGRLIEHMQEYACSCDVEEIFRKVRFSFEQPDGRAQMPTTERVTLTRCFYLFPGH
# Procedure: NVS_ENZ_hCASP1 is a biochemical, single-readout assay that uses extracted gene-proteins from E. coli in a cell-free assay. Measurements were taken 1 hour after chemical dosing in a 96-well plate.NVS_ENZ_hCASP1 is one of one assay component(s) measured or calculated from the NVS_ENZ_hCASP1 assay. It is designed to make measurements of enzyme activity, a form of enzyme reporter, as detected with fluorescence intensity signals by Fluorescence technology.Data from the assay component NVS_ENZ_hCASP1 was analyzed into 1 assay endpoint. This assay endpoint, NVS_ENZ_hCASP1, was analyzed in the positive analysis fitting direction relative to DMSO as the negative control and baseline of activity. […] Furthermore, this assay endpoint can be referred to as a primary readout, because this assay has produced multiple assay endpoints where this one serves a enzymatic activity function. […]
# Binding assays used specific radioligands (tritiated, iodinated) with non-radioactive competitive displacement ligands in agonist or antagonist protocols (as indicated) and various reference compounds and inhibitors to titrate specific binding to receptors and transporters. Most enzyme assays (CYPs, kinases, phosphatases, proteases, HDACs) used recombinant protein and specific substrates (fluorescence mostly, some colorimetric and radioactive) and inhibitors, followed by a biochemical separation of substrate and product. […]
# [1] = target: human Acid Phosphatase 1 (ACP1), ACP1 (gene 52) (UniProt P24666); assay: NVS_ENZ_hACP1: NovaScreen (NVS) Enzymatic Assay for human Acid Phosphatase 1 (ACP1) (AID 2283136)
# human Acid Phosphatase 1 (ACP1), ACP1 (gene 52), sequence (P24666 whole entry, looked up): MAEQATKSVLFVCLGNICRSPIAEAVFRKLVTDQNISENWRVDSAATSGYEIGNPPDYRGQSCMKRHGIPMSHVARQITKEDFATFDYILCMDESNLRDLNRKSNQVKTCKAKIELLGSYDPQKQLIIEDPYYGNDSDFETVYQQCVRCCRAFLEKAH
# In short: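 Recombinant enzyme expressed in Sf9 cells, tested cell-free; activity read by fluorescence with electrophoretic mobility shift separation of substrate and product, 1.5 h after dosing. Primary screen in duplicate at 25 uM, actives then run in concentration series; loss of signal versus DMSO.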
smiles,measurement,setting,value
CN(C)[C@@H]1C(=O)C(C(N)=O)=C(O)[C@@]2(O)C(=O)C3=C(O)c4c(O)cccc4[C@@](C)(O)[C@H]3C[C@@H]12,outcome,Caspase-1 (Homo sapiens),inactive
Cc1ccc(N=C=O)cc1N=C=O,AC50,Caspase-1 (Homo sapiens),25 µM (active)
CCN(CC)N=O,outcome,[1],inactive
CCNS(=O)(=O)C(F)(F)C(F)(F)C(F)(F)C(F)(F)C(F)(F)C(F)(F)C(F)(F)C(F)(F)F,outcome,[1],inactive
